In PubChem BioAssay (NCI):
The panel holds about 83,000 compounds, 20% with a hit somewhere; the sample as a whole holds those more often.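 Treatment: one concentration, 48 hours, 96-well format. Scoring: percent growth, with anything below 10 considered active.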 Values without a mark were called inactive. Calls of active or inactive are those of the source.

What was measured:
Assay in all cases: NCI-60 one-dose screen, 48 h (100 = growth as untreated, 0 = no growth, -100 = all killed)
Settings in all cases: 10 µM unless noted
SK-MEL-2 melanoma = test system: SK-MEL-2 melanoma
EKVX NSCLC = test system: EKVX NSCLC
SN12C renal = test system: SN12C renal
UO-31 renal = test system: UO-31 renal
TK-10 renal = test system: TK-10 renal
ACHN renal = test system: ACHN renal
CAKI-1 renal = test system: CAKI-1 renal
A498 renal = test system: A498 renal
CCRF-CEM leukemia = test system: CCRF-CEM leukemia
MOLT-4 leukemia = test system: MOLT-4 leukemia

Compound	growth (SK-MEL-2 melanoma)	growth (EKVX NSCLC)	growth (SN12C renal)	growth (UO-31 renal)	growth (TK-10 renal)	growth (ACHN renal)	growth (CAKI-1 renal)	growth (A498 renal)	growth (CCRF-CEM leukemia)	growth (MOLT-4 leukemia)
CO[C@]12C=C/C(=C(/C(=O)OCc3cccnc3)C(=O)CCCCCCCC[C@@]3(OC)C=C/C(=C(/C(=O)OCc4cccnc4)C(=O)CCCCCCCC1)O3)O2	21.4%	12.8%	5.99% (active)	-10.7% (active)	39%	-19.3% (active)	22.9%	1.93% (active)	1.38% (active)	-2.22% (active)
COC(=O)/C(CCC=C(C)C)=C1\[C@@H](OC(C)=O)C[C@@]2(C)[C@H]1C[C@@H](O)[C@H]1[C@@]3(C)CC[C@H](NCCN)[C@@H](C)[C@@H]3CC[C@@]12C	92.6%	82.2%	81.2%	69.4%	101%	99.6%	88.3%	94.4%	79.4%	-13.2% (active)
CC1=C(Nc2ccc(N3CCN(C)CC3)cc2)C(=O)c2cncnc2C1=O	109%	98.3%	98.5%	86.2%	142%	6.25% (active)	87.9%	113%	5.93% (active)	-11.9% (active)
COC(=O)c1n[nH]c2ccc3nc(-c4cn[nH]c4C(F)(F)F)c4c(c3c12)CCCC4	11.9%	64%	47.7%	29%	19.4%	39%	15.3%	5.79% (active)	42.8%	50.4%
COc1ccc(C(=O)Nc2ncc(Cc3ccc(F)cc3)s2)cc1	30.7%	38.4%	25.1%	39.8%	63.7%	28.3%	22.3%	-12.4% (active)	12.3%	14.8%
N#Cc1cccc(F)c1	103%	113%	99.2%	84.9%	106%	95.6%	94.6%	129%	104%	107%
N#Cc1c(-c2cccs2)cc(-c2cccnc2)[nH]c1=O	113%	105%	95.2%	78%	109%	97.2%	96.1%	141%	94.7%	108%
COc1ccc(NC(=O)c2sc3nc(C)c(C(=O)/C=C/c4cccc(OC)c4)cc3c2N)cc1	42.9%	93.5%	19.7%	27.1%	82.2%	52.3%	32.9%	14.3%	7.32% (active)	33.1%
COc1cc(-c2csc(NC(=O)c3cc(-n4cnc(C)c4)cc(C(F)(F)F)c3)n2)cc(OC)c1OC	67.6%	69.1%	44.1%	29.8%	85.6%	54.3%	62.8%	60.6%	24.4%	37.3%
CC(=O)N1N=C(c2ccc(Nc3nc(Nc4ccc(Cl)cc4)nc(Nc4ccc(Cl)cc4)n3)cc2)CC1c1ccco1 (stereo not given)	77.7%	97%	90.3%	85.6%	110%	98.8%	86.8%	107%	92.4%	66%
CO[C@H]1/C=C(/C)CCC[C@H](C)[C@H](O)[C@@H](C)C(=O)C(C)(C)[C@@H](O)CC(=O)O[C@@H]1/C(C)=C/c1csc(C)n1	-5.73% (active)	34%	38.9%	21.8%	18.8%	50%	10.8%	2.04% (active)	25.7%	14.6%
COc1cc(CNC(=O)/C=C/C=C/c2ccc3c(c2)OCO3)ccc1OCc1cn(-c2ccc(C)c(C)c2)nn1	93.5%	94.1%	84.9%	99.8%	120%	81.3%	54.4%	80.3%	95.7%	96.2%
N#Cc1c(N)nnn1Cc1cc(=O)oc2c1ccc1ccccc12	94.6%	76.1%	94.2%	72.8%	115%	97.6%	98%	89.7%	90.9%	89%
O=C(OCc1ccc2cccc(O)c2n1)N1CCN(C(=O)c2cc3cc(F)ccc3[nH]2)CC1	-59.7% (active)	-87.8% (active)	-90.8% (active)	-100% (active)	-97.1% (active)	-99.8% (active)	-97.8% (active)	17.5%	3.76% (active)	-16.9% (active)
